DSG3 Ab inh: human desmoglein-3 autoantibody binding inhibition. DSG3-coupled beads, scFv-anti-DSG3-GFP binding, flow cytometry; active compounds read low. P32926. AID 588358. hit rate 0.48% among 310,000. binding (percent of control), % at 10 µM;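 active means binding more than 3 SD below its plate's average and above zero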;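 further: hits lower antibody fragment binding to DSG3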
pPAFAH FP inh: inhibitors of human plasma PAF acetylhydrolase (pPAFAH). Q13093. recombinant pPAFAH, FP-rhodamine probe fluorescence polarization. inhibition, % at 3.39 µM. hit rate 1.5% among 330,000. AID 463082;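 active means inhibition above the mean inhibition across the screen plus 3 SD, cut at about 25% in these data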;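 further: inhibitors block binding of the rhodamine activity-based probe so polarization drops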
PAFAH1B3 FP inh: blocks human PAF acetylhydrolase 1B catalytic subunit 3. hit rate 0.28% among 340,000. Q15102. inhibition, % at 3.39 µM. AID 492972. recombinant PAFAH1B3, FP-rhodamine probe, fluorescence polarization;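 active means inhibition above the screen-wide average of all tested compounds plus 3 SD, cut at about 25% in these data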
Target sequence (Q15102 whole entry, looked up): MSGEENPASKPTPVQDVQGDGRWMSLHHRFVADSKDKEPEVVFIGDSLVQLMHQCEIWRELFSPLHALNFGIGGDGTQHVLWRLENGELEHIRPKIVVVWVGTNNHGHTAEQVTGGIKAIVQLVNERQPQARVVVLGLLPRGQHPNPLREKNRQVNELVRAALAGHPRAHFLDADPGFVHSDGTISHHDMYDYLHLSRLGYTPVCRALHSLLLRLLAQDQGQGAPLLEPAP
PfM18AAP inh: PfM18AAP enzyme inhibition | hit rate 1.2% among 290,000 | inhibition, % at 7.35 µM | recombinant PfM18AAP, H-Glu-NHMec fluorogenic cleavage | AID 1822;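 active means inhibition above the campaign mean inhibition over all tested compounds plus 3 SD, cut at about 28% in these data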
PAFAH1B2 inh: blocks human PAF acetylhydrolase 1b catalytic subunit 2; inhibition, % at 3.39 µM; hit rate 1.2% among 340,000; AID 492953; recombinant PAFAH1B2, FP-rhodamine activity probe, fluorescence polarization;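 active means inhibition above the mean of all tested compounds plus 3 SD, cut at about 24% in these data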
Target sequence (P68402 whole entry, looked up): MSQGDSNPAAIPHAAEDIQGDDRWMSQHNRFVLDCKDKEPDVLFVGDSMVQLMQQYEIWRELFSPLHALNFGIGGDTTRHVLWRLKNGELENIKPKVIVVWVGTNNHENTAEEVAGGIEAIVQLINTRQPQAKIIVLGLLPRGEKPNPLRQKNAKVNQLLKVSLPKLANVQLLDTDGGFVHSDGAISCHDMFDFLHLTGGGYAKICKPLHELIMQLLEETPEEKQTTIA
PAFAH2 FP inh: PAFAH2 (human) inhibition; recombinant PAFAH2, FP-rhodamine activity probe, fluorescence polarization; inhibition, % at 3.39 µM; hit rate 0.99% among 340,000; Q99487;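 active means inhibition above the mean over all tested compounds plus 3 SD, cut at about 30% in these data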;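 further: inhibitors block probe labeling of enzyme so polarization drops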
PAFAH2 confirm: PAFAH2 (human) inhibition, confirmed. shares compounds with PAFAH2 FP inh. recombinant PAFAH2, FP-rhodamine activity probe, fluorescence polarization. inhibition, % at 3.39 µM. AID 493030. hit rate 65% among 2,300;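 active means mean inhibition over three repeats above a set limit taken from the earlier primary screen, cut at about 30% in these data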;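 further: inhibitor blocks binding of rhodamine activity probe so polarization falls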
A number is an active result. Rows were chosen to be rich in hits. Some 3.8% of all compounds tested hit in one or more screens of this group.

`C/C(CC(=O)Nc1ccc(N(C)C)cc1)=N\NC(=O)C(=O)NCc1ccccc1` gave DSG3 Ab inh inactive, pPAFAH FP inh inactive, PAFAH1B3 FP inh inactive, PfM18AAP inh inactive, PAFAH1B2 inh inactive, PAFAH2 FP inh 45.7 and PAFAH2 confirm inactive.
For O=C(CSc1ncn[nH]1)N1N=C2/C(=C\c3ccco3)CCCC2C1c1ccco1 (configuration not stated) the results were DSG3 Ab inh inactive, PAFAH1B3 FP inh inactive, PAFAH1B2 inh inactive and PAFAH2 FP inh inactive.
For COc1ccc(C(=O)OCC(=O)Nc2ccccc2)cc1[N+](=O)[O-] the results were DSG3 Ab inh inactive, pPAFAH FP inh inactive, PAFAH1B3 FP inh inactive, PfM18AAP inh inactive, PAFAH1B2 inh inactive, PAFAH2 FP inh 71.0 and PAFAH2 confirm 72.8.
COc1ccc(Cl)cc1NC(=S)N(CCCN1CCOCC1)Cc1cn(C)c2ccccc12 was read as DSG3 Ab inh inactive, pPAFAH FP inh inactive, PAFAH1B3 FP inh inactive, PfM18AAP inh inactive, PAFAH1B2 inh inactive and PAFAH2 FP inh inactive.
COc1ccc(C/C(N)=N/OC(=O)c2cccs2)cc1 was read as DSG3 Ab inh inactive, pPAFAH FP inh inactive, PAFAH1B3 FP inh inactive, PfM18AAP inh inactive, PAFAH1B2 inh inactive, PAFAH2 FP inh 47 and PAFAH2 confirm 38.
For NC(=O)Nc1ccc(C(=O)OCC(=O)Nc2ccc([N+](=O)[O-])cc2C(F)(F)F)cc1 the results were DSG3 Ab inh inactive, pPAFAH FP inh inactive, PAFAH1B3 FP inh inactive, PfM18AAP inh inactive, PAFAH1B2 inh inactive, PAFAH2 FP inh 66 and PAFAH2 confirm 66.
`COc1ccc(C(=O)OCC(=O)NC2CC2)cc1OC` gave DSG3 Ab inh inactive, pPAFAH FP inh inactive, PAFAH1B3 FP inh inactive, PAFAH1B2 inh inactive, PAFAH2 FP inh 66.6 and PAFAH2 confirm 55.1.
For Cc1ccc(-c2ccc(/C=C3\C(=O)ON=C3c3ccccc3)o2)c([N+](=O)[O-])c1 the results were DSG3 Ab inh inactive, pPAFAH FP inh inactive, PAFAH1B3 FP inh inactive, PfM18AAP inh inactive, PAFAH1B2 inh inactive, PAFAH2 FP inh 32 and PAFAH2 confirm inactive.
Screening COc1ccc([C@H]2CN(CCc3ccccc3)C(=O)[C@@H]2CC(=O)Nc2ccccc2)cc1 returned DSG3 Ab inh inactive.
CN(C)S(=O)(=O)c1cccc(NC(=O)COC(=O)c2cccn2C)c1 was read as DSG3 Ab inh inactive, pPAFAH FP inh inactive, PAFAH1B3 FP inh inactive, PfM18AAP inh inactive, PAFAH1B2 inh inactive, PAFAH2 FP inh 36.3 and PAFAH2 confirm inactive.
Screening Cc1ccc(S(=O)(=O)N2CCOCC2)cc1C(=O)Nc1cc(S(=O)(=O)N2CCCCC2)ccc1O returned DSG3 Ab inh inactive, PAFAH1B3 FP inh inactive, PAFAH1B2 inh inactive, PAFAH2 FP inh 30 and PAFAH2 confirm inactive.
`N/C(Cc1ccc(Cl)cc1Cl)=N\OC(=O)c1cccs1` gave pPAFAH FP inh inactive, PAFAH1B3 FP inh inactive, PfM18AAP inh inactive, PAFAH1B2 inh inactive, PAFAH2 FP inh 88 and PAFAH2 confirm 84.
Screening CCCCN1C(=O)C(CC(=O)NCCN2CCOCC2)CC(C(=O)N(C(C)C)C(C)C)=C1C (configuration not stated) returned DSG3 Ab inh inactive.
`CCC1=C(Nc2ccccc2)COC1=O` gave DSG3 Ab inh inactive.
For CCOc1ccc(C(=O)OCC(=O)NC2CCCC2)cc1OCC the results were DSG3 Ab inh inactive, pPAFAH FP inh inactive, PAFAH1B3 FP inh inactive, PfM18AAP inh inactive, PAFAH1B2 inh inactive, PAFAH2 FP inh 84.5 and PAFAH2 confirm 82.1.
`CC(C)c1ccc(NC(=O)COC(=O)Cn2cnc3c2c(=O)n(C)c(=O)n3C)cc1` gave DSG3 Ab inh inactive.
For O=C1COC(c2ccccc2O)=NN1CCCl the results were DSG3 Ab inh inactive.
Screening O=c1cc(O)c2ccc(O)cc2o1 returned DSG3 Ab inh inactive, pPAFAH FP inh inactive, PAFAH1B3 FP inh inactive, PfM18AAP inh inactive, PAFAH1B2 inh inactive and PAFAH2 FP inh inactive.
